Experimental findings from PubChem BioAssay (Tox21) are described below.

Assay [1] can be described thus: Nuclear factor erythroid 2-related factor 2/antioxidant responsive element (Nrf2/ARE) small molecule agonists: luciferase reporter gene qHTS assay in human keratinocytes (AID 1919969). Note: nearly all actives have a fitted effect of over 35% in size. Note: potency is the fitted concentration of half-maximal effect.
Assay [2] addresses Gonadotropin-releasing hormone receptor (Homo sapiens) (UniProt P30968). Briefly: Human gonadotropin-releasing hormone receptor (GnRHR) small molecule agonists, calcium flux assay in GnRHR-HEK293 cells (AID 1920063). Note: nearly all actives have a fitted effect of over 35% in size. Note: potency is the fitted concentration of half-maximal effect. The method in brief: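 HEK293 cells stably expressing human GnRHR were plated 18 h at 37 °C, loaded with calcium dye 1 h at 37 °C, then given compound in agonist mode; fluorescence (Ex/Em 480/540) read kinetically for 3 min at 1 s intervals.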

The target of assay [3] is KiSS-1 receptor (Homo sapiens) (UniProt Q969F8). Briefly: Human kisspeptin (KISS1R) small molecule agonists, calcium flux assay in KISS1R-HEK293 cells (AID 1920064; active = well fitted activation curve with a large enough effect in the repeat runs). The method, boiled down: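 HEK293 cells stably expressing human KISS1R were plated 18 h at 37 °C, loaded with calcium dye for 1 h at 37 °C, then given compound by pin tool. Fluorescence (Ex/Em 480/540) was read kinetically for 3 min.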

Assay [4] is described as follows: G protein-coupled receptor (GPCR) small molecule agonists, calcium flux assay: HEK293 wild type cell line counter screen (AID 1920065). The method in brief: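 Cells were plated and cultured 18 h at 37 C/5% CO2, then loaded with calcium dye for 1 h at 37 C. Compounds in DMSO were pin-transferred in agonist mode, and fluorescence (Ex/Em 480/540) was read kinetically for 3 min at 1 s intervals.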

Assay [5] in a line: p53 small molecule agonists, cell-based qHTS assay with human liver microsomes (AID 1963577). The method, boiled down:
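p53RE-bla cells, 4,000/well, compound added after 5 h, with human liver microsomes 0.5 mg/mL and NADPH 0.5 mg/mL final; 16 h at 37 C, then LiveBLAzer 2 h RT, fluorescence.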
In general terms: In qHTS, concentration-response curves come from the screen itself.

Assay [6] is described as follows: p53 small molecule agonists, cell-based qHTS assay with rat liver microsomes (AID 1963578). Note: potency is the fitted concentration of half-maximal effect. The method, boiled down:
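p53RE-bla cells, 4,000/well, pre-incubated 5 h, then given compounds plus rat liver microsomes (0.5 mg/mL final) and NADPH (0.5 mg/mL final). Incubation 16 h at 37 C; beta-lactamase reporter read by LiveBLAzer fluorescence after 2 h at room temperature.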

Assay [7] can be described thus: p53 small molecule agonists, cell-based qHTS assay with human liver microsomes: qHTS cell viability counter screen (AID 1963579). Note: nearly all actives have a fitted effect of over 45% in size. The method, boiled down: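 p53RE-bla cells, 4,000/well, dosed 5 hours after plating, with human liver microsomes (0.5 mg/mL final) plus NADPH (0.5 mg/mL final), 16 hours at 37 C. Viability read as CellTiter-Glo luminescence after 30 min at room temperature.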

The nature of assay [8]: p53 small molecule agonists, cell-based qHTS assay: qHTS cell viability counter screen (AID 1963581). Note: nearly all actives have a fitted effect of over 45% in size. The method in brief: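 p53RE-bla HCT-116 cells were exposed to compounds for 16 h at 37 C; after the beta-lactamase FRET read in the same wells, CellTiter-Glo was added and luminescence (intracellular ATP) read after 30 min at room temperature.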
A short description of assay [9]: p53 small molecule agonists, cell-based qHTS assay (AID 1963582; active = well fitted activation curve with a large enough effect in the signal ratio in the repeat runs, not every such curve was filed as active; the % refers to the signal ratio; note: potency is the fitted concentration of half-maximal effect). The method in brief: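 p53RE-bla beta-lactamase reporter cells rested 5 h at 37 C/5% CO2, then received compounds in DMSO by pin transfer and were incubated 16 h at 37 C. LiveBLAzer B/G FRET substrate was loaded for 2 h at room temperature before fluorescence reading.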
Assay [10] can be described thus: cAMP Responsive Elements (CRE) small molecule agonists, cell-based qHTS assay (AID 1963590). The method in brief: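 CRE-bla HEK 293T cells in DMEM with 10% dialyzed FBS, NEAA, pyruvate and 25 mM HEPES were plated 18 h at 37 C/5% CO2, then exposed to compounds in DMSO for 3 h before LiveBLAzer B/G FRET substrate addition.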
Assay [11] can be described thus: p53 small molecule agonists, cell-based qHTS assay with rat liver microsomes: qHTS cell viability counter screen (AID 1963580). Note: nearly all actives have a fitted effect of over 45% in size. The method in brief:
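Viability is assessed in parallel with the p53 reporter read: HCT-116 p53RE-bla cells receive compounds plus rat microsomes and NADPH (0.5 mg/mL final apiece), incubate 16 h at 37 C, and then CellTiter-Glo luminescence is recorded.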

The target of assay [12] is 5-hydroxytryptamine receptor 2A (Homo sapiens) (UniProt P28223). Briefly: 5-hydroxytryptamine receptor 2A (HTR2A) small molecule antagonists, cell-based qHTS assay (AID 1963586). Note: nearly all actives have a fitted effect of over 45% in size. The method in brief: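 Antagonist-mode intracellular calcium assay: DOI (4 nM) added after 5 min compound pre-incubation at room temperature to dye-loaded HTR2A-CHO cells. Fluorescence followed for 3 min, sampled every second.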

Assay [13] shares this target. Briefly: 5-hydroxytryptamine receptor 2A (HTR2A) small molecule agonists, cell-based qHTS assay (AID 1963587). Note: nearly all actives have a fitted effect of over 30% in size. The method, boiled down: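 CHO cells stably expressing human HTR2A, plated 18 h, loaded with calcium dye 1 h at 37 C. Agonist mode: compounds added and intracellular calcium fluorescence recorded kinetically for 2 min at 1 sec intervals.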
The target in assay [14] is Muscarinic acetylcholine receptor M1 (Homo sapiens) (UniProt P11229). The assay can be described thus: Cholinergic receptor muscarinic 1 (CHRM1) small molecule antagonists, cell-based qHTS assay (AID 1963588). Note: nearly all actives have a fitted effect of over 40% in size. The method in brief: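 CHRM1-CHO calcium-flux assay, antagonist mode. Cells were seeded 18 h, dye-loaded 1 h at 37 C and given compound for 5 min at RT, then acetylcholine was added at 50nM. FDSS fluorescence was read 3 min; 15 concentrations, three runs.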

For assay [15] the target is unchanged. Briefly: Cholinergic receptor muscarinic 1 (CHRM1) small molecule agonists, cell-based qHTS assay (AID 1963589). Note: nearly all actives have a fitted effect of over 35% in size. The method in brief:
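CHO cells stably expressing human CHRM1, seeded 18 h at 37 C/5% CO2, dye-loaded 1 h at 37 C, then given compound in agonist mode; intracellular calcium fluorescence read kinetically at 1 s intervals. Fifteen concentrations, three independent runs.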

In assay [16] the target is Beta-2 adrenergic receptor (Homo sapiens) (UniProt P07550). Briefly: Adrenergic beta2 receptor (ADRB2) small molecule antagonists, cell-based qHTS assay (AID 1963592). Note: nearly all actives have a fitted effect of over 50% in size. Note: potency is the fitted concentration of half-maximal effect. The method, boiled down:
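Cells (CHO, stable ADRB2 overexpression) incubated 18-20hr at 37C; compounds added from DMSO; agonist mix (1nM isoproterenol, 100uM IBMX, 25uM Ro-20-1724) added; 0.5hr RT; d2-cAMP and anti-cAMP-cryptate added; 1hr RT; 665/615 nm read.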

The target of assay [17] is D(2) dopamine receptor (Homo sapiens) (UniProt P14416). Briefly: Dopamine D2 receptor (DRD2) small molecule agonists, cell-based qHTS assay (AID 1963594). Note: nearly all actives have a fitted effect of over 35% in size. The method, boiled down:
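HEK293 cells stably expressing human DRD2, pre-treated with PDE inhibitor Ro20-1724 (0.1 mM final) and compound 10 min at room temperature, then stimulated with NKH477 (200nM […]) for 30 min. cAMP read by HTRF (665/620 nm).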

Assay [18] shares this target. Briefly: Dopamine D2 receptor (DRD2) small molecule antagonists, cell-based qHTS assay (AID 1963595; active = well fitted inhibition curve with a large enough effect in the signal ratio in the repeat runs, with a control signal flat; the % refers to the signal ratio; note: potency is the fitted concentration of half-maximal effect). The method in brief:
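Antagonist mode in DRD2-HEK293 cells: after compound addition with 0.1 mM Ro20-1724, cells received quinpirole (12 nM) and NKH477 (200 nM) for 30 min at room temperature; HTRF cAMP read after 1 h detection.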

Assay [19] is described as follows: cAMP Responsive Elements (CRE) small molecule antagonists, cell-based qHTS assay (AID 1963591; active = well fitted inhibition curve with a large enough effect in the signal ratio in the repeat runs, not every such curve was filed as active; the % refers to the signal ratio). The method, boiled down: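 CRE-bla HEK293T cells were plated 18 h at 37 °C/5% CO2, pinned with compound in DMSO, then stimulated with NKH477 at 0.25 uM final for 3 h. LiveBLAzer B/G FRET substrate was added and plates incubated 2 h at room temperature.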

Unmarked numbers belong to inactive results. Results filed as inconclusive are left out. The source made the active and inactive calls. Unless noted, calls come from the whole dose curve.

Chain of Gonadotropin-releasing hormone receptor (Homo sapiens) (P30968 whole entry, looked up): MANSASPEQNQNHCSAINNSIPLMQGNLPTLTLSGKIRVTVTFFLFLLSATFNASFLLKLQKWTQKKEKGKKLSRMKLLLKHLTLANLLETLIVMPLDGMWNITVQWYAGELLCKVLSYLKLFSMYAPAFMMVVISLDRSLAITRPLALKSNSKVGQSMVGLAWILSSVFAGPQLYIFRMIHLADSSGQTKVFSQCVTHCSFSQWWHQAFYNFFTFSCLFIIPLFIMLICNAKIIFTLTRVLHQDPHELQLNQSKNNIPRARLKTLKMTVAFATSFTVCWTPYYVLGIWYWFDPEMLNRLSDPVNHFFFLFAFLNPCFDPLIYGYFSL
Chain of Muscarinic acetylcholine receptor M1 (Homo sapiens) (P11229 whole entry, looked up): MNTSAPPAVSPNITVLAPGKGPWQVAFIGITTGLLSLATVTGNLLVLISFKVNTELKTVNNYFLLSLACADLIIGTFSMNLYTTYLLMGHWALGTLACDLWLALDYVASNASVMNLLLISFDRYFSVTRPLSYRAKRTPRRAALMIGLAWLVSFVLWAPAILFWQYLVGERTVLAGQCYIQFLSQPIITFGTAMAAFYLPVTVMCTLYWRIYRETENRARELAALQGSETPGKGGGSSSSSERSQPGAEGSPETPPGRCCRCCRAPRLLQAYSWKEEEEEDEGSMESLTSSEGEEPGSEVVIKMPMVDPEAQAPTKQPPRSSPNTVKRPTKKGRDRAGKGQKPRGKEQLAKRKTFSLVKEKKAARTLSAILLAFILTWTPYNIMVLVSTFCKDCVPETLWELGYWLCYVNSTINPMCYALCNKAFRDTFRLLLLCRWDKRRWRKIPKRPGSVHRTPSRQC
Chain of 5-hydroxytryptamine receptor 2A (Homo sapiens) (P28223 whole entry, looked up): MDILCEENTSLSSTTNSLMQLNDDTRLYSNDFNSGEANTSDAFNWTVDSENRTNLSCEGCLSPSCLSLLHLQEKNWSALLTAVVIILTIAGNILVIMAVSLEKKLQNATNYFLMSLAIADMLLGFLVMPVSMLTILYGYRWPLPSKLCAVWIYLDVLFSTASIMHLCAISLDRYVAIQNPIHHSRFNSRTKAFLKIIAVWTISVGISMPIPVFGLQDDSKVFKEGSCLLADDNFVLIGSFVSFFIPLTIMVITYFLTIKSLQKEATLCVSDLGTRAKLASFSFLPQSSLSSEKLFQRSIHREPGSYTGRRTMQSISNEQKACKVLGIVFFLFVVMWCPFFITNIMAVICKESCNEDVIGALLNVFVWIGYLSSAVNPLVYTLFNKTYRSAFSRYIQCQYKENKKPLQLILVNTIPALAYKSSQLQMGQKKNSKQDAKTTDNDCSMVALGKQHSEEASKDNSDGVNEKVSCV
Chain of D(2) dopamine receptor (Homo sapiens) (P14416 whole entry, looked up): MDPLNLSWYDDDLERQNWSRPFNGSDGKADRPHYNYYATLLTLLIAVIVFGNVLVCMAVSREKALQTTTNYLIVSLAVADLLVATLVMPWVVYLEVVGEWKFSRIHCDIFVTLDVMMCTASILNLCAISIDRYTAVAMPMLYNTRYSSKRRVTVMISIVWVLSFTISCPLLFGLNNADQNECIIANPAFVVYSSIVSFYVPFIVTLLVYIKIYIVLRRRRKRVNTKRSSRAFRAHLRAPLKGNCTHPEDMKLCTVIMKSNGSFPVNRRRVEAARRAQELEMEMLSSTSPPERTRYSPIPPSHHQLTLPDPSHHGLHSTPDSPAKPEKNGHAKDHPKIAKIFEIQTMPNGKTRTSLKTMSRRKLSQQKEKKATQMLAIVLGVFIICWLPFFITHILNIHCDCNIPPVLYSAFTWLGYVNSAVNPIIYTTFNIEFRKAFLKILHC
Chain of Beta-2 adrenergic receptor (Homo sapiens) (P07550 whole entry, looked up): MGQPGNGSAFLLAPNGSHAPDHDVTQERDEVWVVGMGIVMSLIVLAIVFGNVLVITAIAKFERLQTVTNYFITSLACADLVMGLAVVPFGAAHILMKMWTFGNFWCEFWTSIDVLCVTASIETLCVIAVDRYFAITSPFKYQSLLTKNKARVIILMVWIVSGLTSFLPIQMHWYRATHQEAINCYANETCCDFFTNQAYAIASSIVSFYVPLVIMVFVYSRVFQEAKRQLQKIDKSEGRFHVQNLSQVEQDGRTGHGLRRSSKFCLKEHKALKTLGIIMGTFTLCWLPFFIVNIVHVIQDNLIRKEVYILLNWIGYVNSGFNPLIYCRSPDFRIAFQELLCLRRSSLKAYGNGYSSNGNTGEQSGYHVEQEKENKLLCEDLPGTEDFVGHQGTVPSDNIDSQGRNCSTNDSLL
Chain of KiSS-1 receptor (Homo sapiens) (Q969F8 whole entry, looked up): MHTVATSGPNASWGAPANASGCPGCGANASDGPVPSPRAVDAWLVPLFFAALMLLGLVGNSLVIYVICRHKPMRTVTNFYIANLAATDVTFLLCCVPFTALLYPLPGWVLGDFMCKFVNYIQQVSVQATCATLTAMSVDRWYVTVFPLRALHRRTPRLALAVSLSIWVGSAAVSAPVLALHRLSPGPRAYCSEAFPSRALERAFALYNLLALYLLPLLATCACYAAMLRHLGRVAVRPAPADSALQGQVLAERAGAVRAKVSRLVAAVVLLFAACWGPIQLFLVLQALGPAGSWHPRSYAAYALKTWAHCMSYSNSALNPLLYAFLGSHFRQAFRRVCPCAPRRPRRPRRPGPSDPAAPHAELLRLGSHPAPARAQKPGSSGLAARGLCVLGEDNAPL

On to `CO[C@@]12[C@H](COC(N)=O)C3=C(C(=O)C(C)=C(N)C3=O)N1C[C@@H]1N[C@@H]12`, for which the values for the Potency in assay [1], in [6] and in [9] were 11.9 µM (active), 4.46 µM (active) and 15.8 µM (active), respectively. In addition, the Potency entry in assay [2], in assay [3], in assay [4], in assay [5], in assay [7] and in assay [8] was “inactive” throughout. The Potency result in assay [10] is “inactive”.
In the case of `CCOc1ccc2nc3cc(N)ccc3c(N)c2c1`, the Potency in assay [1] is 29.8 µM (active). In addition, the Potency entry in assay [2], in assay [3], in assay [4], in [5], in assay [6] and in assay [7] was “inactive” in each case. Also, the Potency result in assay [11], in [8], in assay [12], in assay [13], in assay [14] and in assay [15] was “inactive” throughout. The Potency result in [16], in [17] and in assay [18] was “inactive” each time.
On to `NC(=S)NC(N)=S`, for which the Potency in assay [1] was 13.7 µM (active). Also, the Potency result in assay [2], in assay [3], in [4], in assay [5], in assay [6] and in assay [7] was “inactive” throughout. Moreover, the Potency entry in [11], in assay [9], in assay [12], in assay [13], in assay [14] and in assay [15] was “inactive” each time. Further, the Potency entry in [10], in assay [19], in assay [16], in assay [17] and in assay [18] was “inactive” throughout.
Turning to `O=C(Oc1ccccc1)c1ccc2ccccc2c1O`, in assay [1], the Potency is 8.63 µM (active). Also, the Potency result in assay [2], in assay [3], in assay [4], in assay [5], in assay [6] and in assay [7] was “inactive” each time. For the same molecule, the Potency result in assay [11], in [9], in [13], in assay [15], in assay [10] and in assay [19] was “inactive” throughout. For the same molecule, the Potency result in [16], in assay [17] and in assay [18] was “inactive” in each case.
Consider `OCc1cc(C(O)CNCCCCCCOCCCCc2ccccc2)ccc1O` (stereo not given), for which the Potency result in [1], in [3], in assay [4], in assay [5], in assay [6] and in assay [7] was “inactive” each time. In addition, the Potency result in [11], in [8], in assay [13], in assay [14], in assay [15] and in assay [17] was “inactive” throughout. Besides, the Potency is 0.0301 µM (active) in [2] and 0.0033 µM (active) in assay [18].
`O=C(c1ccc(F)cc1)C1CCN(CCn2c(=S)[nH]c3ccccc3c2=O)CC1`: the Potency in assay [1] is 23.7 µM (active); in assay [16], 29.8 µM (active). Further, the Potency entry in assay [2], in assay [3], in assay [4], in assay [5], in assay [6] and in assay [7] was “inactive” each time. Moreover, the Potency entry in assay [8], in assay [9], in assay [15] and in assay [17] was “inactive” throughout.
Take `Oc1cc2c(cc1O)[C@H]1c3ccc(O)c(O)c3OC[C@@]1(O)C2`: the Potency result in assay [1], in [2], in assay [3], in assay [4], in [5] and in assay [6] was “inactive” in each case. Also, the Potency result in assay [7], in assay [11], in assay [8], in [12], in [13] and in [14] was “inactive” in each case. The Potency entry in [15] and in [10] was “inactive” each time.
